Results taken from PubChem BioAssay AID1159580 (chemical genetic matrix, 2015).
“And” between values parts separate entries of the source, which are not always exact repeats. Equal values may be shown once. In all, about 5,500 compounds went through this assay and about 2,000 (36%) were called active. Not shown: some 18% with an inconclusive outcome. No stated cut-off is given here; in the data, active means normalized growth mostly below about 0.91 (no sharp cut-off); inconclusive means no clear call, values can overlap the other calls; inactive means mostly above about 0.92. The list shows a part of the results. The source holds several records for some structures; these can differ, active in one and inactive in another.

Test: chemical genetic growth profiling, strain panel (AID 1159580);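 further: tested at 20 µM; growth read once vehicle control cultures reached saturation at 30 °C; 1 = growth at the plate median or of vehicle wells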
Details: growth OD

Measured: normalized growth

CN1CCN(CCCN2c3ccccc3Sc3ccc(Cl)cc32)CC1
0.512 (active) and 0.943 (inactive): S. cerevisiae deletion strains, locus YNL153C, strain GIM3, stronger effect = lower value
0.0843 (active) and 0.921 (inactive): S. cerevisiae deletion strains, locus YNL128W, strain TEP1, stronger effect = lower value
active: S. cerevisiae deletion strains, locus YKL190W, strain CNB1, stronger effect = lower value 0.124 | S. cerevisiae deletion strains, locus YKR001C, strain vps1, stronger effect = lower value 0.0709 | S. cerevisiae deletion strains, locus YLL026W, stronger effect = lower value 0.898 | S. cerevisiae deletion strains, locus YLR027C, strain aat2, stronger effect = lower value 0.843 | S. cerevisiae deletion strains, locus YLR221C, strain rsa3, stronger effect = lower value 0.885 | S. cerevisiae deletion strains, locus YLR320W, strain mms22, stronger effect = lower value 0.866 | S. cerevisiae deletion strains, locus YLR330W, strain CHS5, stronger effect = lower value 0.892 | S. cerevisiae deletion strains, locus YLR342W, strain FKS1 (second series), stronger effect = lower value 0.405 | S. cerevisiae deletion strains, locus YLR342W, strain FKS1, stronger effect = lower value 0.523 | S. cerevisiae deletion strains, locus YLR418C, strain cdc73, stronger effect = lower value 0.25 | S. cerevisiae deletion strains, locus YML120C, strain ndi1, stronger effect = lower value 0.823 | S. cerevisiae deletion strains, locus YMR058W, strain fet3, stronger effect = lower value 0.742 | S. cerevisiae deletion strains, locus YMR125W, strain sto1, stronger effect = lower value 0.869 | S. cerevisiae deletion strains, locus YMR223W, strain ubp8, stronger effect = lower value 0.784 | S. cerevisiae deletion strains, locus YMR231W, strain pep5, stronger effect = lower value 0.0744 | S. cerevisiae deletion strains, locus YMR263W, strain SAP30, stronger effect = lower value 0.717 | S. cerevisiae deletion strains, locus YNL067W, strain RPL9B, stronger effect = lower value 0.724 | S. cerevisiae deletion strains, locus YNL209W, strain ssb2, stronger effect = lower value 0.652 | S. cerevisiae deletion strains, locus YNL233W, strain BNI4, stronger effect = lower value 0.635 | S. cerevisiae deletion strains, locus YNL307C, strain MCK1, stronger effect = lower value 0.777 | S. cerevisiae deletion strains, locus YNL322C, strain KRE1, stronger effect = lower value 0.0727 | S. cerevisiae deletion strains, locus YNR052C, strain pop2, stronger effect = lower value 0.732 | S. cerevisiae deletion strains, locus YOL006C, strain TOP1, stronger effect = lower value 0.427 | S. cerevisiae deletion strains, locus YOR001W, strain rrp6, stronger effect = lower value 0.864 | S. cerevisiae deletion strains, locus YOR070C, strain gyp1, stronger effect = lower value 0.347 | S. cerevisiae deletion strains, locus YOR083W, strain WHI5 (second series), stronger effect = lower value 0.652 | S. cerevisiae deletion strains, locus YOR083W, strain WHI5, stronger effect = lower value 0.669 | S. cerevisiae deletion strains, locus YOR106W, strain vam3, stronger effect = lower value 0.161 | S. cerevisiae deletion strains, locus YOR184W, strain ser1, stronger effect = lower value 0.248 | S. cerevisiae deletion strains, locus YOR265W, strain rbl2, stronger effect = lower value 0.91 | S. cerevisiae deletion strains, locus YOR270C, strain vph1, stronger effect = lower value 0.673 | S. cerevisiae deletion strains, locus YPL051W, strain arl3, stronger effect = lower value 0.778 | S. cerevisiae deletion strains, locus YPL241C, strain CIN2, stronger effect = lower value 0.484 | S. cerevisiae deletion strains, locus YPR163C, strain tif3, stronger effect = lower value 0.148 | S. cerevisiae deletion strains, strain wtn01, stronger effect = lower value 0.355 | S. cerevisiae strains, strain wild type, stronger effect = lower value 0.0575
inactive: S. cerevisiae deletion strains, locus YKL009W, strain mrt4, stronger effect = lower value 0.936 | S. cerevisiae deletion strains, locus YKL068W, stronger effect = lower value 0.989 | S. cerevisiae deletion strains, locus YKL085W, strain MDH1 (second series), stronger effect = lower value 0.979 | S. cerevisiae deletion strains, locus YKL085W, strain MDH1, stronger effect = lower value 0.979 | S. cerevisiae deletion strains, locus YKL160W, strain elf1, stronger effect = lower value 0.974 | S. cerevisiae deletion strains, locus YKR026C, strain gcn3, stronger effect = lower value 0.976 | S. cerevisiae deletion strains, locus YKR091W, strain srl3, stronger effect = lower value 0.982 | S. cerevisiae deletion strains, locus YLL001W, strain dnm1, stronger effect = lower value 0.959 | S. cerevisiae deletion strains, locus YLL041C, strain sdh2, stronger effect = lower value 0.943 | S. cerevisiae deletion strains, locus YLR039C, strain RIC1, stronger effect = lower value 1.18 | S. cerevisiae deletion strains, locus YLR058C, strain SHM2, stronger effect = lower value 0.963 | S. cerevisiae deletion strains, locus YLR102C, strain apc9, stronger effect = lower value 1.01 | S. cerevisiae deletion strains, locus YLR113W, strain HOG1, stronger effect = lower value 0.966 | S. cerevisiae deletion strains, locus YLR258W, strain gsy2, stronger effect = lower value 0.943 | S. cerevisiae deletion strains, locus YLR262C, strain YPT6 (second series), stronger effect = lower value 1.06 | S. cerevisiae deletion strains, locus YLR262C, strain YPT6, stronger effect = lower value 0.689 | S. cerevisiae deletion strains, locus YLR268W, strain sec22, stronger effect = lower value 0.935 | S. cerevisiae deletion strains, locus YLR357W, strain rsc2, stronger effect = lower value 0.914 | S. cerevisiae deletion strains, locus YLR370C, strain arc18, stronger effect = lower value 0.953 | S. cerevisiae deletion strains, locus YLR371W, strain rom2, stronger effect = lower value 1.01 | S. cerevisiae deletion strains, locus YLR384C, strain iki3, stronger effect = lower value 0.987 | S. cerevisiae deletion strains, locus YML016C, strain PPZ1, stronger effect = lower value 0.986 | S. cerevisiae deletion strains, locus YML032C, strain rad52, stronger effect = lower value 0.909 | S. cerevisiae deletion strains, locus YML124C, strain tub3, stronger effect = lower value 0.997 | S. cerevisiae deletion strains, locus YMR078C, strain ctf18, stronger effect = lower value 1 | S. cerevisiae deletion strains, locus YMR129W, stronger effect = lower value 0.966 | S. cerevisiae deletion strains, locus YMR205C, strain PFK2, stronger effect = lower value 0.943 | S. cerevisiae deletion strains, locus YNL071W, strain lat1, stronger effect = lower value 0.918 | S. cerevisiae deletion strains, locus YNL175C, strain NOP13, stronger effect = lower value 0.983 | S. cerevisiae deletion strains, locus YNL183C, strain NPR1, stronger effect = lower value 0.987 | S. cerevisiae deletion strains, locus YNL197C, strain WHI3, stronger effect = lower value 0.975 | S. cerevisiae deletion strains, locus YNL224C, strain SQS1, stronger effect = lower value 1 | S. cerevisiae deletion strains, locus YNL248C, strain rpa49, stronger effect = lower value 0.913 | S. cerevisiae deletion strains, locus YNL250W, strain rad50, stronger effect = lower value 0.983 | S. cerevisiae deletion strains, locus YNL271C, strain bni1, stronger effect = lower value 0.994 | S. cerevisiae deletion strains, locus YNL298W, strain CLA4, stronger effect = lower value 0.937 | S. cerevisiae deletion strains, locus YNL322C, strain KRE1 (second series), stronger effect = lower value 0.995 | S. cerevisiae deletion strains, locus YNR049C, strain mso1, stronger effect = lower value 0.986 | S. cerevisiae deletion strains, locus YOL012C, strain htz1 0.226 | S. cerevisiae deletion strains, locus YOL147C, strain pex11, stronger effect = lower value 0.938 | S. cerevisiae deletion strains, locus YOR061W, strain CKA2, stronger effect = lower value 0.913 | S. cerevisiae deletion strains, locus YOR069W, strain VPS5, stronger effect = lower value 0.996 | S. cerevisiae deletion strains, locus YOR080W, strain dia2, stronger effect = lower value 1 | S. cerevisiae deletion strains, locus YOR136W, strain idh2, stronger effect = lower value 0.925 | S. cerevisiae deletion strains, locus YOR144C, strain elg1, stronger effect = lower value 1 | S. cerevisiae deletion strains, locus YOR231W, strain MKK1, stronger effect = lower value 0.968 | S. cerevisiae deletion strains, locus YOR290C, strain snf2, stronger effect = lower value 0.913 | S. cerevisiae deletion strains, locus YOR316C, strain cot1, stronger effect = lower value 1.01 | S. cerevisiae deletion strains, locus YPL078C, strain atp4, stronger effect = lower value 0.92 | S. cerevisiae deletion strains, locus YPL106C, strain sse1, stronger effect = lower value 0.999 | S. cerevisiae deletion strains, locus YPL240C, strain hsp82, stronger effect = lower value 0.983 | S. cerevisiae deletion strains, locus YPL256C, strain CLN2, stronger effect = lower value 0.978 | S. cerevisiae deletion strains, locus YPR119W, strain clb2, stronger effect = lower value 1.01 | S. cerevisiae deletion strains, locus YPR141C, strain kar3, stronger effect = lower value 0.999 | S. cerevisiae deletion strains, locus YPR167C, strain met16, stronger effect = lower value 0.979
0.151 (active) and 1.03 (inactive): S. cerevisiae deletion strains, locus YMR307W, strain GAS1, stronger effect = lower value
0.101 (active) and 1.03 (inactive): S. cerevisiae deletion strains, locus YPL055C, strain LGE1, stronger effect = lower value
